Measured values taken from PubChem BioAssay (NCATS).
Records with an inconclusive call do not appear. A call without a number means that no potency is given here. Active and inactive are the calls of the source. Calls come from the whole dose curve; as a rule, active = well fitted inhibition curve with a large enough effect; inconclusive = small, poorly fitted or top-dose-only effect; inactive = no such curve, though single readings can be large or run the other way.

Assay: Primary qHTS for small molecule stabilizers of the endoplasmic reticulum resident proteome: Secreted ER Calcium Modulated Protein (SERCaMP) assay (AID 1508630)
Settings: SH-SY5Y GLuc-SERCaMP (Gaussia luciferase released on ER calcium loss) secretion, thapsigargin, luminescence; series mostly up to 38.4 µM
Excerpt: Assay Provider: Brandon K. Harvey Ph.D.
National Institute on Drug Abuse, National Institutes of Health, Baltimore, MD
Endoplasmic reticulum (ER) dysregulation is associated with human pathologies including neurodegenerative, cardiovascular, muscular, and diabetic conditions. Maintenance of ER calcium is critical for functions of the ER and its depletion can lead to loss of ER resident proteins, in a process termed exodosis. Therapeutic compounds capable of attenuating the redistribution of ER proteins under pathological conditions may slow or stop disease progression. To identify such compounds, we performed a quantitative high-throughput screen (qHTS) using the SERCaMP assay, which monitors secretion of ER resident proteins triggered by calcium depletion.
SERCaMP was initially developed as a reporter of ER calcium homeostasis using a Gaussia luciferase with a modified signal peptide and carboxy-terminus (GLuc-SERCaMP), modifications that confer secretion of the reporter in response to ER calcium depletion (Henderson et al., 2014). The assay was used to screen 9,501 compounds, including a collection of drugs approved by the FDA (US), EMA (EU), NHI (Japan), and HC (Canada) regulatory agencies (Huang et al., 2011). Since the SERCaMP reporter reflects the exodosis phenomenon (Trychta et al., 2018a), compounds identified in the screen have the potential to prevent exodosis by different mechanisms such as stabilizing ER calcium or augmenting ERS retrieval.
1. Henderson, M.J., Wires, E.S., Trychta, K.A., Richie, C.T., and Harvey, B.K. (2014). SERCaMP: a carboxy-terminal protein modification that enables monitoring of ER calcium homeostasis. Mol Biol Cell 25, 2828-2839.
2. Huang, R., Southall, N., Wang, Y., Yasgar, A., Shinn, P., Jadhav, A., Nguyen, D.T., and Austin, C.P. (2011). The NCGC pharmaceutical collection: a comprehensive resource of clinically approved drugs enabling repurposing and chemical genomics. Sci Transl Med 3, 80ps16.
3. Trychta, K.A., Back, S., Henderson, M.J., and Harvey, B.K. (2018a). KDEL Receptors Are Differentially Regulated to Maintain the ER Proteome under Calcium Deficiency. Cell Rep 25, 1829-1840 e1826.
SEQUENCE No. (1, 2, 3, etc.); […] (e.g., Cells, Incubation, Reagent, etc.); VALUE and DESCRIPTION.
1; Reagent; 5 uL; 1000 SH-SY5Y cells per wells
3; Compound; 23 nL; Control inhibitor / compound library
5; Reagent; 100 nM; Thapsigargin
7; Reagent; 1 uL; 0.5x coelenterazine
8; Detection; Luminescence; ViewLux imaging system
NOTES (numbers refer to sequence above)
1; SH-SY5Y human neuroblastoma cells stably expressing GLuc-SERCaMP (SH-SY5Y-GLuc-ASARTDL) cells were seeded in 1,536 well white tissue culture treated plates (Corning, Cat# 7464) in DMEM-high glucose-sodium pyruvate (ThermoFisher Scientific, Cat #10569) supplemented with 10% bovine growth serum (Hyclone), 10 U/ml penicillin (Gibco), 10 ug/ml streptomycin (Gibco), and 20 mM HEPES.
2; Assay plates were incubated for 5 hour at 37C in a humidified incubator containing 5% CO2.
3; qHTS libraries (23 nl, final concentrations of 1.53 uM, 7.67 uM, 38.3 uM) or controls (neutral control: DMSO, positive control: dantrolene) were added using a Kalypsis pin-tool Robotic System equipped with 1536 pinheads.
4; Cells were then incubated for 16 hours at 37C, 5% CO2.
5; Thapsigargin was added at 100 nM to deplete ER calcium stores.
6; Cells were incubated for 4 hour (37 °C, 5% CO2)
7; Gaussia luciferase in the medium was measured by adding 1 ul of 0.5x coelenterazine (final concentration 0.07x) prepared in Gaussia Luciferase Glow Assay Buffer (Pierce), without addition of the Cell Lysis Buffer Reagent.
8; Luminescence was measured using a ViewLux […] CCD imaging system (Perkin Elmer) equipped with clear filters. […] The same controls were also used for the calculation of the Z' factor, a measure of assay quality control, as previously described (Zhang et al., 1999). […]
In the case of CCC1(c2ccccc2)C(=O)NCNC1=O, the Potency is reported as “inactive”.
For N[C@@H](Cc1c[nH]c2ccc(O)cc12)C(=O)O, the Potency was “inactive”.
For CN(Cc1cnc2nc(N)nc(N)c2n1)c1ccc(C(=O)N[C@@H](CCC(=O)O)C(=O)O)cc1, the Potency was “inactive”.
In the case of NC(=O)OCC(COC(N)=O)c1ccccc1, the Potency is reported as “inactive”.
In the case of CCOC(=O)c1ncn2c1CN(C)C(=O)c1cc(F)ccc1-2, the Potency is reported as “inactive”.
In the case of CS(=O)(=O)Nc1ccc([N+](=O)[O-])cc1Oc1ccccc1, the Potency is reported as “inactive”.
For CCCCc1oc2ccccc2c1C(=O)c1cc(I)c(OCCN(CC)CC)c(I)c1, the Potency was “inactive”.
With COc1cc2c(c(OC)c1OC)-c1ccc(OC)c(=O)cc1[C@@H](NC(C)=O)CC2 the Potency was “inactive”.
With COc1cc2nc(N3CCN(C(=O)c4ccco4)CC3)nc(N)c2cc1OC the Potency was “inactive”.
For C[C@](N)(Cc1ccc(O)c(O)c1)C(=O)O, the Potency was “inactive”.
With COc1ccccc1OCC(O)CN1CCN(CC(=O)Nc2c(C)cccc2C)CC1 (stereo not given) the Potency was “inactive”.
With COc1ccc(CCN(C)CCCC(C#N)(c2ccc(OC)c(OC)c2)C(C)C)cc1OC (stereo not given) the Potency was “inactive”.
For COc1cc2nc(N3CCN(C(=O)C4COc5ccccc5O4)CC3)nc(N)c2cc1OC (stereo not given), the Potency was “inactive”.
For NCCc1cnc[nH]1, the Potency was “inactive”.
For Cc1ccc(-c2cc(C(F)(F)F)nn2-c2ccc(S(N)(=O)=O)cc2)cc1, the Potency was “inactive”.
In the case of CN1C2CCC1CC(OC(=O)C(CO)c1ccccc1)C2 (stereo not given), the Potency is reported as “inactive”.
With CC(C)NCC(O)c1ccc(O)c(O)c1 (stereo not given) the Potency was “inactive”.
For CC(C)(Oc1ccc(C2CC2(Cl)Cl)cc1)C(=O)O (stereo not given), the Potency was “inactive”.
For CC1(CN2CCC(n3c(=O)[nH]c4ccccc43)CC2)OCc2ccccc2-n2cccc21 (stereo not given), the Potency was “inactive”.
In the case of COc1ccccc1N1CCN(CC(O)COc2cccc3ccccc23)CC1 (stereo not given), the Potency is reported as “inactive”.
With C[C@H]1c2cccc(O)c2C(O)=C2C(=O)[C@]3(O)C(O)=C(C(N)=O)C(=O)[C@@H](N(C)C)[C@@H]3[C@@H](O)[C@@H]21 the Potency was “inactive”.
For CN(C)c1nc(N(C)C)nc(N(C)C)n1, the Potency was “inactive”.
With COc1ccc(C2CNC(=O)C2)cc1OC1CCCC1 (stereo not given) the Potency was “inactive”.
For CC#C[C@]1(O)CC[C@H]2[C@@H]3CCC4=CC(=O)CCC4=C3[C@@H](c3ccc(N(C)C)cc3)C[C@@]21C, the Potency was “inactive”.
In the case of CC1(C)O[C@H]2CC(=O)OC[C@]23[C@H]2CC[C@@]4(C)[C@H](c5ccoc5)OC(=O)[C@H]5O[C@]54[C@]2(C)C(=O)C[C@@H]13, the Potency is reported as “inactive”.
In the case of Cn1ccc2cc3c(cc21)CCN3C(=O)Nc1cccnc1, the Potency is reported as “inactive”.
In the case of Cc1cn([C@H]2C[C@H](N=[N+]=[N-])[C@@H](CO)O2)c(=O)[nH]c1=O, the Potency is reported as “inactive”.
With CC(COc1ccccc1)N(CCCl)Cc1ccccc1 (stereo not given) the Potency was “inactive”.
In the case of CNCCCC12CCC(c3ccccc31)c1ccccc12, the Potency is reported as “inactive”.
In the case of CCC1(C)CC(=O)NC1=O (stereo not given), the Potency is reported as “inactive”.
In the case of CCCNCC(O)COc1ccccc1C(=O)CCc1ccccc1 (stereo not given), the Potency is reported as “inactive”.
With CC[N+](CC)(CC)CCOc1cccc(OCC[N+](CC)(CC)CC)c1OCC[N+](CC)(CC)CC the Potency was “inactive”.
With CC1COc2c(N3CCN(C)CC3)c(F)cc3c(=O)c(C(=O)O)cn1c23 (stereo not given) the Potency was “inactive”.
With Cn1c(=O)c2c(ncn2C)n(C)c1=O the Potency was “inactive”.
In the case of Cc1cc(C(C)(C)C)c(O)c(C)c1CC1=NCCN1, the Potency is reported as “inactive”.
With O=C(C1CCCCC1)N1CC(=O)N2CCc3ccccc3C2C1 (stereo not given) the Potency was “inactive”.
With Cc1ccccc1N1C(=O)c2cc(S(N)(=O)=O)c(Cl)cc2NC1C (stereo not given) the Potency was “inactive”.
In the case of NCCS(=O)(=O)O, the Potency is reported as “inactive”.
In the case of NC(=O)NO, the Potency is reported as “inactive”.
In the case of Clc1ccc2nsnc2c1NC1=NCCN1, the Potency is reported as “inactive”.
